In the library only some 2.9% were active in any assay of this set; here they are far more common.
Integrin act MD: integrin-mediated muscular dystrophy alleviation activation. AID 624291. Potency, µM (top dose mostly 38.3 µM), inactives show at the highest dose activation, most hits filed as activators. alpha7betagal myoblasts, beta-gal FDG fluorescence, 48 h. actives 0.064% (n = 350,000); active = well fitted activation curve with a large enough effect; inconclusive = small, poorly fitted or top-dose-only effect; inactive = no such curve, though single readings can be large or run the other way;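 note: potency is the fitted concentration of half-maximal effect; 100% = response of the positive control SU9516; nearly all actives have a fitted effect of over 60% in size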
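Alpha7betagal+/- myoblasts (passage 13) were plated 16-24 hr, then exposed to compounds (1:260 dilution of DMSO stock) for 48 hours at 37C. After MPER lysis, β-galactosidase reporter activity was read as FDG fluorescence (ex 480/em 540) after 30 minutes.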
DRD3 agonist: D3 dopamine receptor (human) agonism; D3R DiscoveRx beta-arrestin cells, luminescence, 90 min; max activation, %; actives 0.58% (n = 410,000); AID 652048; in the data active = max activation above about 30%; note: 0% is about no effect
Target sequence (P35462 whole entry, looked up): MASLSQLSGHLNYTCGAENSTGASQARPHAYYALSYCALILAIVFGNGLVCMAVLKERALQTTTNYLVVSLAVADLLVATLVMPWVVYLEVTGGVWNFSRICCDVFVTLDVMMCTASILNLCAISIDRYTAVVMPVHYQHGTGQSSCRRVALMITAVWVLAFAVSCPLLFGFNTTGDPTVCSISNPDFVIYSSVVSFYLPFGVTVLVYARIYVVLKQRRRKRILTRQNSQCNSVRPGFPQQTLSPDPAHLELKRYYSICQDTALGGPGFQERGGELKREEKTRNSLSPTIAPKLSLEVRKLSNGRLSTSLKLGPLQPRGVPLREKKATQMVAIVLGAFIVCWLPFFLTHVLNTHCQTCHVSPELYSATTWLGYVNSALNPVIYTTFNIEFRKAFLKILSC
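Agonist mode: compounds and dopamine controls were applied to plated cells for 90 min at 37 degrees C after an overnight attachment at 1500 cells/well. Luminescent read-out followed 30 - 60 minutes at room temperature with DiscoveRx detection reagent.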
DRD3 antagonist: antagonists of human D3 dopamine receptor | P35462 | D3R cells, DiscoveRx beta-arrestin luminescence, antagonist mode; hits give low values | max response, negative = inhibition, % | actives 2.5% (n = 360,000) | AID 652054; in the data active = max response below about -50%; inconclusive = no clear call, values can overlap the other calls; note: % is set by controls: 0 for no effect and ±100 for the full control effect
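Cells plated overnight at 1500 cells/well, then exposed to library compounds with dopamine controls for 90 minutes at 37 degrees C. DiscoveRx reagent added for 30–60 minutes at room temperature; luminescence read, quantitative HTS format.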
An asterisk follows results filed as active; ? = inconclusive; . = no result shown; [ ] = dose if it differs, or a comment.

SMILES | Integrin act MD | DRD3 agonist | DRD3 antagonist
OCCN1CCN(C2CCC(c3ccc(F)cc3)c3ccc(F)cc32)CC1 (stereo not given) | -67.6% | -20.9 | -62.7*
COc1ccc(-c2ccc(SCC(=O)Nc3cccc(C(C)=O)c3)nn2)cc1OC | -60.0% | 1.9 | 39.7
S=C(Nc1ccccc1)N1CCN(Cc2ccccc2)CC1 | 12.7% | -7.7 | -1.7
O=C(O)CCN1C(=O)CC(N2C(=O)/C(=C/c3ccc(Cl)cc3)SC2=S)C1=O (stereo not given) | -39.3% | 31.0* | 0.0
COC(=O)c1cc(Cl)c(NC(=O)C(C)C)cc1OC | 5.3% | -1.2 | 5.2
COC(=O)CCC(=O)NC(=S)Nc1ccc(S(=O)(=O)Nc2cc(OC)nc(OC)n2)cc1 | 3.7% | 1.0 | 7.4
c1ccc2c(c1)CCc1ccccc1C2=C1CCNCC1 | ? | -13.6 | -85.1*
CC(O)CNCCNCc1c(OCc2ccccc2)ccc2ccccc12 (stereo not given) | -54.7% | -32.3 | ?
COc1ccc(NC(=O)c2cc(C3CC3)nc3c2c(C)nn3-c2ccccc2)cc1 | . | 15.1 | .
Cc1ccccc1Cn1cc(CCC(=O)NC(C)c2ccccc2)c2ccccc21 (stereo not given) | . | -11.3 | .
Cc1ccc(S(=O)(=O)c2ccc(C)cc2)cc1 | 24.7% | 8.0 | 13.5
COc1cccc(C(=O)CSc2nnnn2C)c1 | -16.7% | 0.1 | -63.8*
O=c1cnnc(Nc2cccc(C(F)(F)F)c2)[nH]1 | 18.7% | 5.6 | -20.5
Cc1cc(C)n(-c2nc3ccccc3nc2Nc2ccc(Cl)cc2Cl)n1 | . | 57.6* | .
O=C(Nc1ccc(N2CCN(C(=O)c3ccccc3)CC2)cc1)c1ccc2c(c1)OCCO2 | 0.6% | 26.9 | 43.3
COc1ccc(S(=O)(=O)NCc2ccncc2)cc1NC(=O)c1ccccc1C | 0.0% | 2.8 | 0.0
CC(C)OCCCN(C)C1CCN(S(=O)(=O)c2ccc(-c3ccc(=O)[nH]n3)s2)CC1 | 14.7% | -5.5 | -0.5
CCCC(CCC)C(N)=O | . | 57.6* | .
O=C(NCCCN1CCOCC1)C(c1ccccc1)c1ccccc1 | -3.0% | 2.6 | 20.1
COc1cc(NS(=O)(=O)c2ccc(NC(=S)NC(=O)CC(C)C)cc2)nc(OC)n1 | 4.0% | -8.2 | -85.4*
COC(=O)CSc1[nH]c2ccc(Br)cc2c1[N+](=O)[O-] | 38.0% | -0.7 | 7.1
O=S(=O)(O)c1cc(O)c2c(O)c(N=Nc3cc(Cl)ccc3O)c(S(=O)(=O)O)cc2c1 | -5.8% | -23.0 | -61.5*
CCNC(=O)C(=O)NCCC1CCCCN1S(=O)(=O)c1cccs1 (stereo not given) | -4.1% | -9.8 | -53.9*
CCOC(=O)C1CCCN(C(=O)/C=C/c2ccccc2)CC1 (stereo not given) | . | 3.4 | 0.9
CC(C)=N/N=C1/NC(=O)C(c2ccc(Cl)cc2)S1 (stereo not given) | 21.0% | -9.2 | -95.8*
SMILES | Integrin act MD | DRD3 agonist | DRD3 antagonist
CCCSc1nsc(NC(=O)CC)n1 | 28.7% | 7.7 | 0.2
O=C(Nc1cccc(N=Cc2cc(Cl)cc(Br)c2O)c1)c1ccco1 | 0.0% | -6.7 | -75.0*
COc1cccc(C(=O)N2CCN(C3CCC(c4ccccc4)CC3)CC2)c1 (stereo not given) | -27.8% | -16.6 | ?
C=CCN(CC=C)CCOc1ccccc1F | 0.0% | 1.2 | -29.4
O=C(O)c1ccccc1N(Cc1ccccc1)C(=O)CO/N=C/c1ccccc1 | 5.6% | -3.5 | ?
O=C(NC1CCN(Cc2ccccc2)CC1)c1cccc(S(=O)(=O)Nc2ccc(SC(F)F)cc2)c1 | -17.4% | -25.7 | -100.7*
COc1cc(C2C(C(=O)c3cccs3)=C(O)C(=O)N2c2cc(C)on2)ccc1O (stereo not given) | 18.5% | -2.5 | 0.0
COc1cc(OC)cc(-c2c(-c3cccs3)c3cc(-c4ccn[nH]4)ccc3n2C)c1 | 21.4% | 37.2* | 32.3
OC1c2cc(Cl)ccc2-c2c(Cl)cc(Cl)cc21 (stereo not given) | -18.2% | 2.8 | 8.1
NS(=O)(=O)c1ccccc1 | -14.4% | -0.5 | 0.4
COC(=O)/C=c1\sc2ncnn2c1=O | 1.8% | 3.2 | -68.8*
Cc1[nH]c2ccc(C(=O)NCCN3CCCCCC3)cc2c1C | -1.2% | -18.7 | -69.5*
O=S(=O)(/C=C/C=C/S(=O)(=O)c1ccccc1)c1ccccc1 | -53.0% | -30.8 | -100.5*
Cn1c(SCC(=O)Nc2ccccc2)nnc1-c1ccc2nonc2c1 | -33.3% | -8.1 | 0.0
CC1CCC(NC(=O)CN(C)S(=O)(=O)c2cccc3cccnc23)CC1 (stereo not given) | -16.4% | 0.9 | 7.6
CCOc1ccc(Nc2ccnc3cc(Cl)ccc23)cc1 | -28.0% | -8.3 | 0.7
CCOCc1cc(CN2CCN(c3ccccc3OC)CC2)c(O)c2ncccc12 | . | -20.1 | .
CN(C)CCN(Cc1ccccc1)C(=O)c1[nH]c(C(F)(F)F)nc1-c1ccccc1 | . | 38.6* | 0.0
CN1CCN(c2oc(-c3ccccc3Cl)nc2S(=O)(=O)c2ccccc2)CC1 | 9.4% | -7.0 | -78.9*
C=CCN1CCc2nc(N)sc2CC1 | . | 92.8* | 3.6
OC(CNC1Cc2ccccc2C1)COc1ccc(Cl)cc1 (stereo not given) | 5.2% | -10.8 | ?
CCOCCCNC(=O)c1ccc(C2SCC(=O)N2Cc2ccccc2)cc1 (stereo not given) | -1.4% | -0.8 | 18.9
O=C(CCN1CCOCC1)Nc1ccc(F)cc1 | 3.8% | 2.3 | 10.1
COc1ccc2nc(Nc3nc(CSc4ccc(C)cc4)cc(=O)[nH]3)nc(C)c2c1 | -8.8% | 4.7 | 3.2
CC1=CC(=O)Nc2cncnc2N1 | -1.5% | -2.6 | 4.4
SMILES | Integrin act MD | DRD3 agonist | DRD3 antagonist
CCN(CC)CCn1c(=N)n(CC(O)c2ccco2)c2ccccc21 (stereo not given) | -14.3% | -1.0 | -9.5
CCC(CC)C(=O)OCC(=O)Nc1cccc(S(=O)(=O)N(C)c2ccccc2)c1 | 25.3% | -1.1 | 0.9
O=C(NCc1cccnc1)c1ccc2sc([C@H]3C[C@H](O)[C@@H](CO)O3)nc2c1 | . | -3.8 | -68.6*
COc1cccc2c1cc1c(=O)n(CC(=O)N3CCN(c4cc(Cl)ccc4C)CC3)nc(C)n12 | . | 15.0 | .
CC(=O)Nc1ccc(Nc2nc3c(S(=O)(=O)c4cccc(Cl)c4)nnn3c3ccsc23)cc1 | . | 1.0 | .
CCN(Cc1ccccc1)N=Nc1ccccc1 | 6.9% | 0.2 | 10.5
Cc1cccc(-c2cc(C(=O)Nc3ccncc3)c3ccccc3n2)c1 | ? | 35.4* | 100.2
COc1ccc(C)cc1NC(=O)CCN1CCN(C/C=C/c2ccccc2)CC1 | -14.7% | -15.1 | -52.4*
CCc1nnc(NS(=O)(=O)c2ccc(NC(=O)C(c3ccccc3)c3ccccc3)cc2)s1 | 16.2% | 1.9 | -8.9
CCCCOc1ccc(C2=NC(c3ccccc3)=Nc3ccc(OC)cc3N2)cc1 | . | -10.5 | .
CCOC(=O)C1=C(C)NC(=O)CC1c1cc2c(cc1Br)OCO2 (stereo not given) | -15.3% | 4.0 | -51.1*
COCCCNCCOc1ccc(C(C)(C)c2ccccc2)cc1 | 7.3% | -35.8 | ?
O=C(OCc1nnc(-c2ccc(Cl)cc2)o1)c1ccc(O)cc1 | 6.6% | -3.9 | -3.5
O=C(Nc1ccc2c(c1)OCO2)c1cc(-c2ccccc2Cl)on1 | -5.9% | -3.7 | -16.9
